According to PubChem BioAssay:
Inconclusive results are not listed. Active and inactive are the calls of the source. Unless noted, the rule behind the calls is not given here.

Experiments:
[1] = yeast TOR pathway RPL19A-GFP modulators, primary screen, cell-based, S. cerevisiae, multiplex flow cytometry (AID 1862; in the data active = percent of DMSO control GFP below about 86%;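 note: lower values mimic rapamycin by blocking the RPL19A rise seen in DMSO cells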); conditions: S. cerevisiae RPL19A-GFP strain, flow cytometry fluorescence, 3 h; at 10 µM; stronger effect = lower value
[2] = modulators of MEP2-GFP levels in yeast, primary screen, S. cerevisiae, multiplex flow cytometry (AID 1867;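 active = GFP response, as percent of the DMSO control, above the screen-wide mean plus 3 SD, about 139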;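 note: median GFP channel fluorescence of barcode-gated MEP2-GFP cells measured by flow cytometry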); conditions: S. cerevisiae MEP2-GFP strain, 3 h, at 10 µM, stronger effect = higher value
[3] = modulators of CIT2-GFP expression in yeast, primary screen, S. cerevisiae, GFP fusion, multiplex flow cytometry (AID 1870;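 active = percent response above a set limit, the screen-wide mean plus 3 SD, cut at about 130% in these data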;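 note: barcoded CIT2-GFP strain pooled with four other GFP strains with rapamycin as positive control; median GFP fluorescence per well over plate mean of DMSO wells so 100% = DMSO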); conditions: 3 h, at 10 µM, stronger effect = higher value
[4] = modulators of LAP4-GFP expression in yeast, primary screen, S. cerevisiae, multiplex flow cytometry (AID 1873;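 active = GFP signal, as percent of the solvent control, above the screen mean plus 3 SD, about 149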); conditions: 3 h, at 10 µM, stronger effect = higher value
[5] = modulators of AGP1-GFP expression in yeast TOR pathway, primary screen, cell-based, multiplex flow cytometry, S. cerevisiae (AID 1887;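 active = GFP signal above the screen-wide mean plus 3 SD, that is over about 124.5% of the solvent control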;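 note: AGP1-GFP fusion strain of S. cerevisiae within a five-strain barcoded multiplex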); conditions: 3 h, at 10 µM, stronger effect = higher value
[6] = inhibitors of CD8+ T cell-vesicle binding, pilot screen, LFA-1/ICAM-1 modulator project, MLPCN validation set, flow cytometry (AID 2523;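 active = response below a set limit, under 55% cells CD8-positive and vesicle-bound, and CD8 cells' 90th-percentile brightness under 279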;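 for vesicle binding response: mean PE anti-B7-1 fluorescence of CD8+ cells relative to row control; 100% = QL9-loaded vesicles with DMSO vehicle in the same plate row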); conditions: 2C mouse CD8+ T cells, at 7 µM, stronger effect = lower value; double positive events: measured here: CD8+/vesicle+ event percentage
[7] = biological target: Integrin beta-1 (Homo sapiens) + Integrin alpha-4 (Homo sapiens) (UniProt P13612+P05556); assay: inhibition of HUTS-21 binding to VLA-4, pilot screen, VLA-4 allosteric modulator project, U937 cells, HUTS-21 mAb, flow cytometry, validation set (AID 2674;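 active = inhibition above 50%, about 3 SD of the validation set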;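 note: antibody binding induced by the VLA-4 ligand LDV present at three times its Kd; 0% = LDV ligand with antibody and no compound and 100% = antibody without LDV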); conditions: HUTS-21 LIBS mAb binding, at 6.7 µM, stronger effect = higher value
Integrin beta-1 (Homo sapiens) + Integrin alpha-4 (Homo sapiens), sequence (P05556 whole entry, looked up): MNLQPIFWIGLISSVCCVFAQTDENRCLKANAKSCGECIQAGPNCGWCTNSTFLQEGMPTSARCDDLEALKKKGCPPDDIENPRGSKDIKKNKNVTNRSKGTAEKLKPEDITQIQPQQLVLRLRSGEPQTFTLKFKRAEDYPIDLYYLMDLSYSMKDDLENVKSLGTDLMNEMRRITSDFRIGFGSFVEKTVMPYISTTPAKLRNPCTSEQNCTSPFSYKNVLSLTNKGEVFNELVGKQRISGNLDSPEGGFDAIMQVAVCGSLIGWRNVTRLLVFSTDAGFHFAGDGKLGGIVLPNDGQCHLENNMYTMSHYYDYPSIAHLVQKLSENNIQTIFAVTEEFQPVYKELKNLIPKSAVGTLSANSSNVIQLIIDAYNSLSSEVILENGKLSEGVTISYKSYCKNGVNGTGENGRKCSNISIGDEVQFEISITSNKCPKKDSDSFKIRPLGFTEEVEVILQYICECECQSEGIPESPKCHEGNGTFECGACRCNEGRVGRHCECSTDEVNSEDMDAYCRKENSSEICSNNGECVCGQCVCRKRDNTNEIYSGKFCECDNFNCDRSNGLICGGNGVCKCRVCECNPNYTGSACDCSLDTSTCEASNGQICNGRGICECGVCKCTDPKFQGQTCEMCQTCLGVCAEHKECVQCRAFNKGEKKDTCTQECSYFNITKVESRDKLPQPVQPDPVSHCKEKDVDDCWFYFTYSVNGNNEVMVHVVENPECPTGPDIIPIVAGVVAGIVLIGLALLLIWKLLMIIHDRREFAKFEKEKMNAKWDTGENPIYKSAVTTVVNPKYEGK
Integrin beta-1 (Homo sapiens) + Integrin alpha-4 (Homo sapiens), sequence (P13612 whole entry, looked up): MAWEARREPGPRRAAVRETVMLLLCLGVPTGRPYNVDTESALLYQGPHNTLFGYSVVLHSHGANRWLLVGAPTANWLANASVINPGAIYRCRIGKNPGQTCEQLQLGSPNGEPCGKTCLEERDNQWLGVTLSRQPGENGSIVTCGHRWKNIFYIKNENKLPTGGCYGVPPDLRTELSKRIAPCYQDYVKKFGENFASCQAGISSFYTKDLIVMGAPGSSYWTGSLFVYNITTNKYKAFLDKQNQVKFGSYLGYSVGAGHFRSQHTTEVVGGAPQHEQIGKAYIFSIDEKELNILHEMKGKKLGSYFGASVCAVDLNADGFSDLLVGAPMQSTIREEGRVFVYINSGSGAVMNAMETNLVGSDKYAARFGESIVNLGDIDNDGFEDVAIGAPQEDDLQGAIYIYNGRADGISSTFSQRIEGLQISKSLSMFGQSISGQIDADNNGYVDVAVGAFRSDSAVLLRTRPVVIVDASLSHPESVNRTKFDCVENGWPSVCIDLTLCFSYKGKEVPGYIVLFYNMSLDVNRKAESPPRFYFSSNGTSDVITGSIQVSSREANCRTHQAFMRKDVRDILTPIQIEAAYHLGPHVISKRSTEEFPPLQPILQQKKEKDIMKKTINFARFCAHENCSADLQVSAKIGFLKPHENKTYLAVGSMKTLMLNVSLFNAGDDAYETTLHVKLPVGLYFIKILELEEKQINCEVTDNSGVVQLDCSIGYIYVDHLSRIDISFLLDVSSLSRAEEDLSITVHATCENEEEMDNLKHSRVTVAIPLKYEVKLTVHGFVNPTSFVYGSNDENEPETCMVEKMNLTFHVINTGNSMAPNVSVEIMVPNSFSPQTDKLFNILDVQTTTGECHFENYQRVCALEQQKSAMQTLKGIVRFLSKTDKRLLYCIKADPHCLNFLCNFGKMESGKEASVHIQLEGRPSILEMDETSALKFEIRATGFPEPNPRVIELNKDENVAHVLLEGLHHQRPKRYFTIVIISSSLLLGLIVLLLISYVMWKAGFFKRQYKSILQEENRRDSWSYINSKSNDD

[8] = superoxide lowering in aged yeast cells, pilot screen, validation compound set (AID 2706;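 active = superoxide response below 65% of plate, a cut near 3 SD across the whole screen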;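 note: yeast exposed to compound for one week at 30 degrees C before staining; 100% = mean of all compound wells on the same plate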); conditions: S. cerevisiae aging, superoxide DHE fluorescence; at 10 µM; stronger effect = lower value
[9] = biological target: Beta-adrenergic receptor kinase 1 (Homo sapiens) (UniProt P25098); assay: GRK2 binders displacing RNA aptamer, biochemical, validation, human GRK2, bead flow cytometry (AID 488806;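 active = aptamer binding inhibition above 30%, about 3 SD of noise from non-fluorescent compounds; inactive = inhibition at or below 30%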); conditions: bead-bound GRK2, FAM-aptamer displacement, at 10 µM, stronger effect = higher value
[10] = biological target: Beta-2 adrenergic receptor (Homo sapiens) (UniProt P07550); assay: beta2AR agonists driving receptor internalization, pilot screen, cell-based, FAP fluorogen, flow cytometry, validation set (AID 504459;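 active = percent response above 42, roughly 3 SD of non-fluorescent test compounds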;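 note: agonist-driven loss of surface beta2AR via internalization measured by FAP dye flow cytometry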); conditions: Am2.2-beta2AR cells, FAP surface receptor flow cytometry; at 10 µM; stronger effect = higher value
[11] = biological target: AP-2 complex subunit beta (Homo sapiens) (UniProt P63010); assay: inhibitors of arrestin peptide binding to AP2, pilot screen, biochemical, validation set, GST-AP2 beads, flow cytometry (AID 504541;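 active = inhibition above 54%, about 3 SD of non-fluorescent compounds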;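 note: AP2 carries R879A mutation and is captured from E. coli lysate; bead-bound FITC arrestin peptide fluorescence measuring arrestin peptide binding to AP2; 0% = DMSO wells and 100% = excess unlabeled arrestin peptide control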); conditions: FITC arrestin peptide, at 10 µM, stronger effect = higher value
AP-2 complex subunit beta (Homo sapiens), sequence (P63010 whole entry, looked up, one chain of several): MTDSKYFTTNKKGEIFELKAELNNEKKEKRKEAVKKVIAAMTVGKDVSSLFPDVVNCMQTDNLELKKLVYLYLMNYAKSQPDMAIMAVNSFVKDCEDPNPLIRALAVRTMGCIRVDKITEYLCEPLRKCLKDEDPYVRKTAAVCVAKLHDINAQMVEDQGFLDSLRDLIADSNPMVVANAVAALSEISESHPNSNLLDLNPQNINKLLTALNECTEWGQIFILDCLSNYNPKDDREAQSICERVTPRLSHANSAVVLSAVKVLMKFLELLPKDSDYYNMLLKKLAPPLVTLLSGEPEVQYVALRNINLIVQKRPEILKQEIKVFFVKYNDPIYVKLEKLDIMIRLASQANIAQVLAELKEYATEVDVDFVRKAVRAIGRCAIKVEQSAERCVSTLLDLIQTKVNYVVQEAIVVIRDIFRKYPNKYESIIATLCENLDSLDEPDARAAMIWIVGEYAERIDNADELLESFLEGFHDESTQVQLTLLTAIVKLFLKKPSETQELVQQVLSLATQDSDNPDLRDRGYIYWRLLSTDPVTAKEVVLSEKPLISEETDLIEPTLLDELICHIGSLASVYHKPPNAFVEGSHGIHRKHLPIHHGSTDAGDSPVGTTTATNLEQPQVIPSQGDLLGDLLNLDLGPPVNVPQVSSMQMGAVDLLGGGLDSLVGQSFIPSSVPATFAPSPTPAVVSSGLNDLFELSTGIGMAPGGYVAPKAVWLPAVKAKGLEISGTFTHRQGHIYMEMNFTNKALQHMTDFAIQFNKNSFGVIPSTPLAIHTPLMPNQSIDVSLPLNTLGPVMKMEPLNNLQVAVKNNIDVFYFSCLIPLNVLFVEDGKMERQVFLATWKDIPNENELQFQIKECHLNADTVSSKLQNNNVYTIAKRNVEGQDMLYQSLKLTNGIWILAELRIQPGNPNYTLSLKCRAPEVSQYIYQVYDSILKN

[12] = yeast V-ATPase proton transport modulators, S. cerevisiae, pHLuorin, HTS validation (AID 504600; in the data active = response above about 15%;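 note: plate controls were DMSO for no effect and reference compound for full effect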); conditions: S. cerevisiae pHLuorin cytosolic pH, at 10 µM, stronger effect = higher value
[13] = system: anti-desmoglein-3 scFv antibody binding to human DSG3; assay: inhibitors of anti-DSG3 scFv binding to DSG3, pilot screen, biochemical, validation compound set, bead-based, flow cytometry (AID 588368;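 active = binding below the plate cutoff, the plate median minus 3 SD, with a reading above zero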;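 note: signal is the median channel fluorescence of bead-bound GFP antibody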); conditions: Protein G beads, DSG3-Fc, scFv-GFP binding, at 10 µM, stronger effect = lower value
[14] = system: Botulinum neurotoxin type F light chain protease (Clostridium botulinum); assay: Botulinum neurotoxin type F light chain protease inhibition, multiplex microsphere flow cytometry, validation set (AID 588459); conditions: multiplex microsphere protease substrate cleavage assay, at 10 µM, stronger effect = higher value
[15] = biological target: Botulinum neurotoxin type A (Clostridium botulinum) (UniProt P0DPI0); assay: BoNT/A light chain protease inhibitors, biochemical, multiplex microsphere flow cytometry, validation set (AID 588460); conditions: at 10 µM, stronger effect = higher value
Botulinum neurotoxin type A (Clostridium botulinum), sequence (P0DPI0 whole entry, looked up): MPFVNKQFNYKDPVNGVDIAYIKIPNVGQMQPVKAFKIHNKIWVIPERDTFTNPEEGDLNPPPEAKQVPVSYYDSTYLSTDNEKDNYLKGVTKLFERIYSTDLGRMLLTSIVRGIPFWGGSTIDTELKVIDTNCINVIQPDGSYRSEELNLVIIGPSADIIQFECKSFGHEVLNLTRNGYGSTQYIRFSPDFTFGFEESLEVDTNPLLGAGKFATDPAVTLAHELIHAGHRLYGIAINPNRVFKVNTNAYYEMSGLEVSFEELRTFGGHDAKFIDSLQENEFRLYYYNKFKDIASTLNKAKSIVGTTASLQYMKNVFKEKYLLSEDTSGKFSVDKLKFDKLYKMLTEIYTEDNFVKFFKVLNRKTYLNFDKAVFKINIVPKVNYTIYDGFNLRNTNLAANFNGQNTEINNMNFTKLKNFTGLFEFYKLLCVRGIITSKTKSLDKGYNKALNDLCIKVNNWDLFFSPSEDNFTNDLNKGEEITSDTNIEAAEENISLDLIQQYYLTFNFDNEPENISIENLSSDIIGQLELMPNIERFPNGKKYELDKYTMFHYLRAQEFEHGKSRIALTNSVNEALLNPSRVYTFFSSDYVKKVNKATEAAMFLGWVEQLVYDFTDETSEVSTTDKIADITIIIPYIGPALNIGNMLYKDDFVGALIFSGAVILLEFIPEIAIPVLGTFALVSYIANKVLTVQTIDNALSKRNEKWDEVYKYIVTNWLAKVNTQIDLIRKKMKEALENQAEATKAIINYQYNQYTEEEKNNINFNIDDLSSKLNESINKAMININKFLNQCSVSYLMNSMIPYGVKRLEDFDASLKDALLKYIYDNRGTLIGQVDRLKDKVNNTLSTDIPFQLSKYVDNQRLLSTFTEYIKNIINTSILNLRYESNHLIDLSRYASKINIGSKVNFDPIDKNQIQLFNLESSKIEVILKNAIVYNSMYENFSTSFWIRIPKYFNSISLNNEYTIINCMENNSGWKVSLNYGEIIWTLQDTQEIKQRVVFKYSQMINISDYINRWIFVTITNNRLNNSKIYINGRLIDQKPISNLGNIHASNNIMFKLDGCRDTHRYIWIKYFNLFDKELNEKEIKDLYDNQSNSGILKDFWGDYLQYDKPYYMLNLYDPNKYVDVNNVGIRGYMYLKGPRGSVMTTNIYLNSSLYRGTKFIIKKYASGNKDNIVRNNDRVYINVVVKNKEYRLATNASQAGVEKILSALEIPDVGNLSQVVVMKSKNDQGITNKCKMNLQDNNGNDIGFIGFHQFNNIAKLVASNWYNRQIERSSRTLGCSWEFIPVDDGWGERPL

[16] = biological target: Lethal factor (Bacillus anthracis) (UniProt P15917); assay: Lethal factor protease inhibitors, Bacillus anthracis, multiplex microsphere cleavage assay, validation set (AID 588461); conditions: flow cytometry, at 10 µM, stronger effect = higher value
Lethal factor (Bacillus anthracis), sequence (P15917 whole entry, looked up): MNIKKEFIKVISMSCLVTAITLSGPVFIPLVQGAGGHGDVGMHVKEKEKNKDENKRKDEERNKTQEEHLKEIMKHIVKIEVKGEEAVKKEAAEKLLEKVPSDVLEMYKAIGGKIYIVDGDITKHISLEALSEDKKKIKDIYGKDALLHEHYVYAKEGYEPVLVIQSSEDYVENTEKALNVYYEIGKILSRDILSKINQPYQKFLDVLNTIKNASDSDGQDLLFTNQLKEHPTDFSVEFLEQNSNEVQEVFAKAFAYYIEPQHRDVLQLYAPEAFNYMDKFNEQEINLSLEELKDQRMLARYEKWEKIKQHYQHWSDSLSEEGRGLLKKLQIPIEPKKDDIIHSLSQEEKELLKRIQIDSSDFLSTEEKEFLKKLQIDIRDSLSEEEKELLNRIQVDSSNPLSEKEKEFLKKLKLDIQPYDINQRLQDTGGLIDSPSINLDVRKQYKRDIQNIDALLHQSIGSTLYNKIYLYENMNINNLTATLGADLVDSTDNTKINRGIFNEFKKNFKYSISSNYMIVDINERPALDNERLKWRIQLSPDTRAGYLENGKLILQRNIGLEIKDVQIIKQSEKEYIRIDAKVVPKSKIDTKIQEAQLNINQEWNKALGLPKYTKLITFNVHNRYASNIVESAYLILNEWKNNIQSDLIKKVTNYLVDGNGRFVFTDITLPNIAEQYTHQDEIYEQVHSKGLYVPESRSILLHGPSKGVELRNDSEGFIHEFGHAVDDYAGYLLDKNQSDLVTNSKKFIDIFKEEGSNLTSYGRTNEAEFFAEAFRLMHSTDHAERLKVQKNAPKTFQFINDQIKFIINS

[17] = inhibitors of fungal efflux pumps CDR1, CDR2, MDR1, pilot screen, validation compound set, multiplex, phenotypic (AID 588506;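 active = efflux inhibition above 0.42, the validation set average plus 4 SD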;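 note: Nile Red retained in cells so higher fluorescence means more efflux inhibition; 0 = negative control wells and 1 = enniatin B 25 µM full block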); conditions: S. cerevisiae pump-expressing triplex, Nile Red efflux flow cytometry; at 10 µM; stronger effect = higher value
[18] = biological target: ATP-binding cassette sub-family B member 6 (Homo sapiens) (UniProt Q9NP58); assay: ABCB6 transporter inhibitors, pilot screen, K562-ABCB6 cells, flow cytometry, validation set (AID 588550;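 active = inhibition above the screen-wide mean plus 3 SD, about 51%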;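 note: 0% = DMSO wells and 100% = benzethonium chloride 70 µM positive control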); conditions: K562-ABCB6 porphyrin accumulation, 1 h, at 10 µM, stronger effect = higher value
[19] = promoters of myeloid differentiation in arrested cells, primary screen, cell-based, GFP/MAC1 double positive, flow cytometry, validation set (AID 588685;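 active = differentiation response of at least 50%, scaled between solvent and reference control, from cells with both markers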;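 note: compound exposure lasts four days before antibody staining and flow analysis; 0% = DMSO wells and 100% = 5 µM fulvestrant positive control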); conditions: ER-HoxA9 marrow cells, stronger effect = higher value

COc1ccccc1CN1CCCCC1c1cccnc1 (centres undefined)
65.8%: double positive events [6]
inactive: percent of DMSO control GFP [1] 104% | GFP response vs DMSO [2] 99.3% | percent response of DMSO control [3] 106% | GFP response vs DMSO [4] 97.3% | GFP response, % of DMSO [5] 107% | vesicle binding response [6] 217% | inhibition [7] 4.73% | superoxide response (% of plate) [8] 98.9% | aptamer binding inhibition [9] 6% | response [10] -6.83% | inhibition [11] 1.86% | response [12] -0.89% | binding (% of control) [13] 97.1% | inhibition [14] 1.4% | inhibition [15] -0.8% | inhibition [16] 4% | efflux inhibition (fraction of control) [17] -0.17 | inhibition [18] 6% | differentiation response [19] 7.09%

c1ccc2c3c([nH]c2c1)CNCC3
55.3%: double positive events [6]
inactive: percent of DMSO control GFP [1] 100% | GFP response vs DMSO [2] 104% | percent response of DMSO control [3] 106% | GFP response vs DMSO [4] 111% | GFP response, % of DMSO [5] 105% | vesicle binding response [6] 82.8% | inhibition [7] -19.9% | superoxide response (% of plate) [8] 113% | aptamer binding inhibition [9] -5% | response [10] -12.8% | inhibition [11] -0.49% | response [12] 0.12% | binding (% of control) [13] 181% | inhibition [14] -9.7% | inhibition [15] 0.1% | inhibition [16] -60.3% | efflux inhibition (fraction of control) [17] 0.395 | inhibition [18] -82% | differentiation response [19] -0.18%

CC[N+]1(C)CCCC(OC(=O)C(O)(c2ccccc2)c2ccccc2)C1 (centres undefined)
inactive: percent of DMSO control GFP [1] 99% | GFP response vs DMSO [2] 102% | percent response of DMSO control [3] 103% | GFP response vs DMSO [4] 103% | GFP response, % of DMSO [5] 119% | vesicle binding response [6] 160% | inhibition [7] 5.69% | superoxide response (% of plate) [8] 96.5% | aptamer binding inhibition [9] 4% | response [10] -15.3% | inhibition [11] -0.87% | response [12] -0.49% | binding (% of control) [13] 107% | inhibition [14] 0.8% | inhibition [15] -0.6% | inhibition [16] 8% | efflux inhibition (fraction of control) [17] 0.04 | inhibition [18] 1% | differentiation response [19] -5.97%
61%: double positive events [6]

CC12CCC3C(CC=C4CC(O)CCC43C)C1C/C(=C\c1cccc(F)c1)C2=O (centres undefined)
63.9%: double positive events [6]
inactive: percent of DMSO control GFP [1] 98.2% | GFP response vs DMSO [2] 103% | percent response of DMSO control [3] 95.1% | GFP response vs DMSO [4] 113% | GFP response, % of DMSO [5] 102% | vesicle binding response [6] 171% | inhibition [7] -7.08% | superoxide response (% of plate) [8] 100% | aptamer binding inhibition [9] 3% | response [10] -8.92% | inhibition [11] 9.38% | response [12] -4.42% | binding (% of control) [13] 98.7% | inhibition [14] -0.7% | inhibition [15] -0.1% | inhibition [16] -1.4% | efflux inhibition (fraction of control) [17] -0.13 | inhibition [18] -1% | differentiation response [19] 2.89%

O=c1[nH]c2ccccc2n1C1CCN(CCCC(c2ccc(F)cc2)c2ccc(F)cc2)CC1
inactive: percent of DMSO control GFP [1] 97.1% | GFP response vs DMSO [2] 107% | percent response of DMSO control [3] 103% | GFP response vs DMSO [4] 130% | GFP response, % of DMSO [5] 120% | vesicle binding response [6] 184% | inhibition [7] 41.5% | superoxide response (% of plate) [8] 88.4% | aptamer binding inhibition [9] -13% | inhibition [11] -9.19% | binding (% of control) [13] 114% | inhibition [14] -2.3% | inhibition [15] -1.7% | inhibition [16] -3% | efflux inhibition (fraction of control) [17] 0.12 | inhibition [18] 6% | differentiation response [19] 13.7%
active: response [10] 67.3% | response [12] 73.1%
56.5%: double positive events [6]

C[N+](C)(C)Cc1ccccc1
64.9%: double positive events [6]
inactive: percent of DMSO control GFP [1] 103% | GFP response vs DMSO [2] 105% | percent response of DMSO control [3] 106% | GFP response vs DMSO [4] 109% | GFP response, % of DMSO [5] 110% | vesicle binding response [6] 147% | inhibition [7] -14.5% | superoxide response (% of plate) [8] 89.2% | aptamer binding inhibition [9] -1% | response [10] -3.98% | inhibition [11] 3.88% | response [12] -0.83% | binding (% of control) [13] 103% | inhibition [14] 1.5% | inhibition [15] 0.6% | inhibition [16] 4.6% | efflux inhibition (fraction of control) [17] 0.245 | inhibition [18] 1% | differentiation response [19] -14.8%

Clc1ccc(COC(Cn2ccnc2)c2ccc(Cl)cc2Cl)cc1 (centres undefined)
inactive: percent of DMSO control GFP [1] 104% | GFP response vs DMSO [2] 111% | percent response of DMSO control [3] 107% | GFP response vs DMSO [4] 120% | GFP response, % of DMSO [5] 103% | vesicle binding response [6] 183% | inhibition [7] -1.09% | superoxide response (% of plate) [8] 121% | aptamer binding inhibition [9] 3% | response [10] 3.99% | inhibition [11] 16.5% | response [12] 2.69% | binding (% of control) [13] 105% | inhibition [14] -1.3% | inhibition [15] -0.4% | inhibition [16] -7% | efflux inhibition (fraction of control) [17] -0.28 | inhibition [18] -31% | differentiation response [19] 1.28%
62.7%: double positive events [6]

C[C@]12CCC(=O)C=C1CC[C@@H]1[C@@H]2CC[C@]2(C)C(=O)CC[C@@H]12
inactive: percent of DMSO control GFP [1] 97.6% | GFP response vs DMSO [2] 95.1% | percent response of DMSO control [3] 80.3% | GFP response vs DMSO [4] 106% | GFP response, % of DMSO [5] 84.2% | vesicle binding response [6] 210% | inhibition [7] 1.62% | aptamer binding inhibition [9] 1% | response [10] -0.98% | inhibition [11] -7.92% | response [12] -1.25% | binding (% of control) [13] 99.8% | inhibition [14] -2.7% | inhibition [15] -2.1% | inhibition [16] -3.5% | efflux inhibition (fraction of control) [17] 0.05 | inhibition [18] 9% | differentiation response [19] 11%
66.1%: double positive events [6]
